Test results: PubChem BioAssay (NCATS)
Records with an inconclusive call do not appear. The source holds several records for some structures; these can differ, active in one and inactive in another. The source made the active and inactive calls. Calls come from the whole dose curve.

molecular target: Vitamin D3 receptor (Homo sapiens) (UniProt P11473); test: qHTS assay for small molecule antagonists of vitamin D receptor signaling (AID 588541); settings: HEK293T VDR-UAS-bla, beta-lactamase ratio, antagonist mode; series mostly up to 76.7 µM; activity change, negative = inhibition: at the top concentration;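 for activity change, negative = inhibition: receptor activated by calcitriol during compound treatment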
Sequence (P11473 whole entry, looked up): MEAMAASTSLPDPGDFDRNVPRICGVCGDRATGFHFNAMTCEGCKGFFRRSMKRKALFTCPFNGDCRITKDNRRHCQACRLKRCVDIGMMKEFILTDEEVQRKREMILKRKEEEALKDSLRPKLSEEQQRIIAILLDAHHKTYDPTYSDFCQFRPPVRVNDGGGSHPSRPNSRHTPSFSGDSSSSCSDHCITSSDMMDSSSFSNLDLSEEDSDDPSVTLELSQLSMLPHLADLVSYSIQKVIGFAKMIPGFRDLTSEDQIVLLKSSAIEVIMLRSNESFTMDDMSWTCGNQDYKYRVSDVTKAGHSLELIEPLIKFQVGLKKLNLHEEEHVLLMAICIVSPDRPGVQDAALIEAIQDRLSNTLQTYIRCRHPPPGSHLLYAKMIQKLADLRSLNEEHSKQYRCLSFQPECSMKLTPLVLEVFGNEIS
Text: NIH Chemical Genomics Center [NCGC]
U.S. Environmental Protection Agency [EPA]
National Institutes of Environmental Health Sciences [NIEHS]
National Toxicology Program [NTP]
The Vitamin D receptor (VDR) is a member of nuclear hormone receptor superfamily and it plays a critical role in calcium homeostasis and bone metabolism. It plays a role in inducing cell differentiation, inhibiting cell growth and in thrombogenicity. So, VDR that mediates these effects represents a pharmacological target in prevention and treatment of hyperproliferative malignancies, such as cancer and psoriasis, cardiovascular, immunological, inflammatory and renal diseases etc.
NCGC Assay Protocol Summary
Using a beta-lactamase reporter-gene under control of Vitamin D receptor (VDR) response element, a cell-based assay [GeneBLAzer (VDR -UAS-bla assay developed by Invitrogen] was used to measure VDR ligands signaling. GeneBLAzer VDR -UAS-bla HEK293T cells were used with assay medium containing 2% charcoal-stripped FBS. The assay was performed in clear bottom black Greiner 1536-well plates. Library compounds were measured for their ability to inhibit the reporter gene activity. Compounds were screened in a titration series in 1536-well format. The fluorescence intensity (405 nm excitation, 460/530 nm emission) was measured using an EnVision plate reader. Data was normalized relative to 1-alpha,25-Dihydroxy vitaminD3 control (50 nM, 100%) and DMSO only wells (basal, 0%). Concentration-response titration points for each compound were fitted to the Hill equation yielding concentrations of half-maximal inhibition (IC50) and maximal response (efficacy) values.
qHTS protocol for VDR beta-lactamase assay in antagonist mode
[Step] [Parameter] [Value] [Description]
1. Reagent; 5 uL; 2000 cells/well
2. Incubation; 37 C for 5 hrs
4. Controls (DMSO); 23 nL,
5. Agonist (Stimulator); 1uL; 1-alpha,25-Dihydroxy vitaminD3 at 50 nM and 3 nM final concentrations
6. Incubation; 37 C for 16 hrs
7. Detection reagent; 1 uL of CCF4-dye
8. Incubation; RT for 2 hrs
9. Detection; Fluorescence; Envision plate reader
% is set by controls: 0 for no effect and ±100 for the full control effect.

SMILES	activity change, negative = inhibition	Potency
Cc1ccc(N)cc1[N+](=O)[O-]	-3.33% (inactive)	–
C=CC(C)(O)CCCC(C)CCCC(C)CCCC(C)C (stereo not given)	3.07% (inactive)	–
Cc1ccc(C(=O)O)cc1[N+](=O)[O-]	3.89% (inactive)	–
Oc1ccc2c(c1)OCO2	-1.24% (inactive)	–
c1cc2c3c(c1)ccc1cccc(c13)C2	-4.51% (inactive)	–
O=C(O)c1ccc([N+](=O)[O-])cc1	–	inactive
CC(C)S	2.86% (inactive)	–
NC(=O)Nc1nc2ccccc2[nH]1	-5.8% (inactive)	–
CCCCCCCCC1CO1 (stereo not given)	-0.714% (inactive)	–
O=[N+]([O-])c1cc(N(CCO)CCO)ccc1NCCO	–	inactive
Cc1cccnc1	-7.99% (inactive)	–
C=CC(=O)OCCCCCCOC(=O)C=C	–	31.6 µM (active) and inactive
Oc1c(Cl)cc(Cl)c(Cl)c1Cl	–	inactive
CCCCCCN	0.812% (inactive)	–
c1ccncc1	1.98% (inactive)	–
OCC(CBr)(CBr)CBr	6.83% (inactive)	–
Nc1ccccc1O	-2.75% (inactive)	–
O=[N+]([O-])c1cc(Cl)c(Cl)c(Cl)c1Cl	6.18% (inactive)	–
CC(=O)OCc1ccc2c(c1)OCO2	-1.08% (inactive)	–
CCCCCCCCOc1ccc(C(=O)O)cc1	2.67% (inactive)	–

SMILES	activity change, negative = inhibition	Potency
COc1ccc(C)cc1N	-5.31% (inactive)	–
Clc1nc2ccccc2nc1Cl	4.99% (inactive)	–
COc1cc(-c2ccc(N=C=O)c(OC)c2)ccc1N=C=O	-5.93% (inactive)	–
Cc1c(C(=O)O)c(O)cc2c1C(=O)c1c(O)c([C@H]3O[C@H](CO)[C@@H](O)[C@H](O)[C@H]3O)c(O)c(O)c1C2=O	-0.921% (inactive)	–
CC(=O)CC(=O)Nc1ccccc1	1.89% (inactive)	–
c1ccc(COCc2ccccc2)cc1	-2.81% (inactive)	–
O=CC(=O)c1ccccc1	3.26% (inactive)	–
O=[N+]([O-])c1cccc(I)c1	1.13% (inactive)	–
O=C1c2ccccc2C(=O)C1(O)O	3.51% (inactive)	–
CC/C=C/C/C=C/C/C=C/CCCCCCCC(=O)OCC	-33.4% (inactive)	–
CC(/C=C/C=C(C)/C=C/C(=O)O)=C\C=C\C=C(C)\C=C\C=C(C)\C=C\C(=O)O	10.7% (inactive)	–
CC(C)(C)C(=O)C1C(=O)c2ccccc2C1=O	9.49% (inactive)	–
CCc1ccc(C(c2ccc(CC)cc2)C(Cl)Cl)cc1	1.69% (inactive)	–
CC(CCC(=O)O)(c1ccc(O)cc1)c1ccc(O)cc1	–	inactive
CN(C)c1ccc(Cc2ccc(N(C)C)cc2)cc1	–	inactive
Cc1c(N)cccc1Cl	-0.385% (inactive)	–
C=Cc1cccc(C)c1	-0.501% (inactive)	–
CCNC(=S)NCC	-6.71% (inactive)	–
CC(=O)Nc1cccc(C)c1	2.73% (inactive)	–
C=CC(=O)CC	3.58% (inactive)	–
